According to PubChem BioAssay AID488969 (Vanderbilt High Throughput Screening Facility, 2010):
Whole data set: some 110,000 compounds, median “z-score” near -0.1, cut for the highest 2% near 2. Only a selection was taken, and the highest values are over-represented in it overall. Active and inactive are the calls of the source.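 The calls were made as follows: active = z-score in the third read window above 3 or below -3; inactive = the rest.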

The compounds below were run against Metabotropic glutamate receptor 8 (Rattus norvegicus) (UniProt P70579) (assay: mGluR8 Gi/Go-coupled signaling modulation – cell-based, rat, thallium flux, HTS, primary screen (AID 488969)). Conditions: HEK293 rat mGluR8, GIRK (G protein-gated inwardly rectifying potassium channel) thallium flux, FluoZin2; at 10 µM; stronger effect = higher value; submaximal glutamate (EC20) added with thallium.
Sequence of Metabotropic glutamate receptor 8 (Rattus norvegicus) (P70579 whole entry, looked up): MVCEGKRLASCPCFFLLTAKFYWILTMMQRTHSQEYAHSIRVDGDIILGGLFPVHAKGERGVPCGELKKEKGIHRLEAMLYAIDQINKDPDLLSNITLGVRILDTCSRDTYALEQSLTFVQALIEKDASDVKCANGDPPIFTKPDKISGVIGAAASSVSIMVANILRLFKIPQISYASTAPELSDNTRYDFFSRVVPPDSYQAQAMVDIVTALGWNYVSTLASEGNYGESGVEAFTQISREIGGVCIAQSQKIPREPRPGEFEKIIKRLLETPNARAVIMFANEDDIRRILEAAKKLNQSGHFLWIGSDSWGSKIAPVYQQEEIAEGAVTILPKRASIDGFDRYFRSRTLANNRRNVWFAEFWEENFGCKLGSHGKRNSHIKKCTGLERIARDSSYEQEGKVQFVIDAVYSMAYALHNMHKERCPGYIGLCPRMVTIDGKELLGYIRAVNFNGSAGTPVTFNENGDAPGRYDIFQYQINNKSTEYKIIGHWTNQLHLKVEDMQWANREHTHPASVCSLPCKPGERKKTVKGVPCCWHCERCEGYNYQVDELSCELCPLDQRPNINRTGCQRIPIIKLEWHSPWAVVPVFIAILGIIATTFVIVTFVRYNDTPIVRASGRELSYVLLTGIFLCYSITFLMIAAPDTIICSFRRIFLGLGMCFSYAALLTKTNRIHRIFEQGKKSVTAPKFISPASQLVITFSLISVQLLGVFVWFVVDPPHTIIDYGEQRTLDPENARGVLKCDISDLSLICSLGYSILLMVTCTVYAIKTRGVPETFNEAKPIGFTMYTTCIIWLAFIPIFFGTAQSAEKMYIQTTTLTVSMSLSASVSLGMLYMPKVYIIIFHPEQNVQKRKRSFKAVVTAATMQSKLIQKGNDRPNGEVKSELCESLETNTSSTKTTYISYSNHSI

Compound | z-score
O=C(CN(Cc1cccs1)C(=O)CNS(=O)(=O)c1ccc(F)cc1)NCc1ccco1 | -0.317
O=C(c1ccccc1)N1CCCC(c2nc3c(nnn3Cc3ccccc3)c(=O)[nH]2)C1 (centres undefined) | -0.398
Cc1ccc(-c2csc(NC(=S)NC(=O)c3cccs3)n2)cc1 | -0.267
CC(C)CNC(=S)NNC(=O)c1csc2c1CCC(C)C2 (centres undefined) | -1.59
Cc1ccc2nc(NC(=O)c3ccc4ncsc4c3)sc2c1 | 0.195
O=C(NC1CCCCC1)c1ccccc1-c1ccccc1 | -0.176
N#CCSCC(=O)Nc1ccc(Cl)cc1 | 0.285
Cc1ccc(NC(=S)N/N=C/c2c(Cl)cccc2Cl)c(C)c1 | 9.31 (active)
Cc1ccc(Nc2nnc(SC/C(O)=C(\C#N)c3nc4ccccc4[nH]3)s2)c(C)c1 | -0.166
CCCOc1ccc(C(=O)N2CCCC2)cc1OC | -0.411
CCCn1c(N)c(C(=S)NC(=O)C2CC2)c(=O)n(C)c1=O | 0.941
Cc1ccc(OCC(=O)NNC(=O)c2cccnc2)cc1 | 0.0457
CN(C)C(=O)C(=O)c1cccn1-c1ccccc1C#N | 0.429
O=c1/c(=C\c2cccnc2)sc2nc3ccccc3n12 | -0.0361
CCOc1ccc(NS(=O)(=O)c2ccc3c(c2)CCN3C(=O)C2CCC2)cc1 | -0.102
O=S(=O)(c1ccccc1Cl)N1CCCC1c1nc(-c2ccc(Cl)cc2)no1 (centres undefined) | 0.14
CCCC(=O)NC(c1cccs1)c1cc([N+](=O)[O-])c2cccnc2c1O (centres undefined) | 2.37
COc1ccc(S(=O)(=O)N(CC(=O)N2CCN(C)CC2)c2ccc(C)cc2)cc1OC | 0.277
CCOc1ccc(C(F)(F)F)cc1NC(=O)c1ccc(OC)c([N+](=O)[O-])c1 | 0.372
O=C(NNC(=O)C1COc2ccccc2O1)c1ccccc1 (centres undefined) | 0.0265
O=C(Cc1c(F)cccc1Cl)NCC1CCCO1 (centres undefined) | 0.148
COc1ccc(-c2nnc(SCC(=O)Oc3ccc(C)cc3)o2)cc1 | -0.915
CCOC(=O)C(CC)(CC)/C(C)=N/NC(=O)CC#N | 0.316
O=C(Nc1cccc(Cl)c1)Nc1nccs1 | 10.2 (active)
O=C(Nc1nnc(-c2ccccn2)o1)c1ccc(Br)cc1 | 2.32

Compound | z-score
CC1CCN(c2ccc(NC(=S)NC(=O)c3ccc(-c4cccc([N+](=O)[O-])c4)o3)cc2)CC1 | -0.0494
COc1ccc2nc(N3C(=O)CC(Cc4ccc(Cl)cc4)C3=O)sc2c1 (centres undefined) | -0.21
COCc1ccc(O)c2ncccc12 | -0.0472
COC(=O)c1cn(-c2ccccc2)c(C)c1C(=O)OC | -0.11
COc1ccc(Cl)cc1C(=O)CSc1nnnn1C1CCCC1 | 7.32 (active)
Cc1cc(N2CCN(c3ccccc3)CC2)nc(NCc2ccccc2)n1 | 3
NC(=O)c1cccnc1Nc1ccccc1Cl | -0.423
Cc1ccc(S(=O)(=O)N2CCCC2C(=O)O)cc1 (centres undefined) | 0.451
COc1ccccc1NC(=O)N(Cc1ccco1)Cc1cc2ccc(C)c(C)c2[nH]c1=O | -1.77
Cc1nc2ccccn2c1-c1nnco1 | 0.116
CC(=O)c1ccc(NC(=O)CSc2ccc(-c3ccc4c(c3)OCO4)nn2)cc1 | -0.125
CCCn1c(=S)[nH]c2cc(C(=O)N3CCN(c4ccccc4OC)CC3)ccc2c1=O | 0.596
CCN(C(=O)CSc1nc2cc(C(F)(F)F)ccc2n1Cc1ccccc1)C1CCS(=O)(=O)C1 (centres undefined) | -0.724
CN(Cc1ccccc1)c1nc2c(c(=O)[nH]c(=O)n2C)n1CCSc1ncccn1 | 0.672
Cc1ccc(N2C(=O)C3CC(c4ccccc4)=C4C5C=CC(C6C(=O)N(c7ccc(C)cc7)C(=O)C56)C4C3C2=O)cc1 (centres undefined) | -0.0459
Cc1csc(NC(=O)CSCC(=O)Nc2ccccc2)n1 | 0.462
CCCCN(C)S(=O)(=O)c1ccc(C(=O)Nc2nnc(-c3cccs3)o2)cc1 | 7.18 (active)
O=C1OC2(CCCCC2)OC(=O)C1=CNc1nc2ccccc2s1 | 8.02 (active)
COc1ccccc1C(=O)Nc1ccc(S(=O)(=O)N2CCc3ccccc32)cc1 | 0.187
Cc1cc(NC(=O)C2C3C(=O)N(Cc4ccc(Cl)cc4)C(C(=O)NCc4ccccc4)C34C=CC2(C)O4)no1 (centres undefined) | 0.193
CC(C)c1nc(-c2ccccc2)c(-c2ccccc2)[nH]1 | -0.0702
CCOc1nc(-c2ccc(Cl)cc2Cl)ccc1C#N | -0.211
CN1CCN(CCCNC(=O)c2cn(C3CCCCC3)c(=O)c3c2c2ccccc2n3C)CC1 | -0.464
CC(C)n1c(O)c(N=Nc2ccc(Cl)nn2)c2ccccc21 | 3.42 (active)
CNc1nc2ccccc2n1/N=C/c1cccc(OC)c1OC | -1.51

Compound | z-score
Cc1nn(Cc2c(F)c(F)c(F)c(F)c2F)c(C)c1NC(=O)c1ccc(COc2ccccc2Cl)o1 | -0.506
CCC(c1nnnn1C(C)(C)C)N(Cc1ccco1)Cc1cc2cccc(C)c2[nH]c1=O (centres undefined) | 0.737
CC(=O)C1=C(C)NC(SCc2cccc3ccccc23)=C(C#N)C1c1ccco1 (centres undefined) | 0.063
S=C(NCCc1ccccc1)Nc1ccc(Cl)cc1Cl | 1.43
O=C(Nc1nc(=S)ss1)c1c(F)cccc1F | -0.588
CCCCCCc1cc2cc(C(=O)NC)c(=N)oc2cc1O | 11.6 (active)
COc1cc2c(cc1OC)C(C1C(=O)CCCC1=O)N(C(=O)CCl)CC2 (centres undefined) | -0.173
CCC(CC)COC(=O)C(C#N)c1nc2ccccc2nc1N1CCN(CC)CC1 (centres undefined) | 2.72
Cc1cccc(NC(=O)NC(=S)NC(=O)c2ccccc2)c1 | 2.86
CCOc1ccccc1N1CCN(C(=O)C(F)(F)F)CC1 | -0.337
CCc1nnc(N/N=C/c2ccc(N3CCC(C)CC3)c([N+](=O)[O-])c2)n1N | -0.0832
CCOC(=O)COc1cc(Br)c(/C=N/Nc2ccccc2)cc1OC | -0.0959
CC(=O)Nc1ccc(Sc2ncccc2C(=O)Nc2cc(Cl)cc(Cl)c2)cn1 | 0.0331
Cc1cc(C(=O)COc2ncnc3sccc23)c(C)n1C1CC1 | -0.349
CCS/C(N)=N/N=C/c1cc(C)ccc1O | -0.389
CCNC(=S)Nc1nc2c(cc1C(=O)OCC)CCCC2 | 8.73 (active)
CS(=O)(=O)Nc1ccccc1Oc1ccccc1 | 0.607
O=C1N=C(N2CCN(c3cccc4ccccc34)CC2)S/C1=C/c1cccs1 | -0.0125
Fc1ccc(-c2nnc3ccc(N4CCc5ccccc5C4)nn23)cc1 | 2.89
Cn1nnc(NC(=O)c2ccc3ccccc3c2)n1 | -1.31
Cc1ccccc1OCC(=O)O/N=C(\N)Cc1ccc(Cl)cc1 | -0.483
COc1ccc2cnn(Cc3ccccc3)c(=O)c2c1OC | 0.037
CC(C)(C)OC(=O)COc1cc(O)c2c(=O)cc(-c3ccccc3)oc2c1 | 4.76 (active)
Cc1onc(-c2c(F)cccc2Cl)c1C(=O)Nc1cccc2nsnc12 | 2.67
